Bioassay records (PubChem BioAssay)
In the library only some 2.4% were active in any assay of this set; here they are far more common.
Mcl1 Bid PPI: disrupts binding of human Mcl-1 to Bid peptide; inhibition, % at 21.7 µM; Q07820; 220,000 compounds, 0.97% hits; TR-FRET Mcl-1/Bid-Dy647 peptide binding, 1536-well; AID 1021;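 active = compounds that cut the binding signal by more than half at the single screening dose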;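 note: His-tagged Mcl-1 with europium anti-His antibody binding Bid BH3 peptide; 0% = Mcl-1 plus peptide wells and 100% = peptide-only wells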
Target sequence (Q07820 whole entry, looked up): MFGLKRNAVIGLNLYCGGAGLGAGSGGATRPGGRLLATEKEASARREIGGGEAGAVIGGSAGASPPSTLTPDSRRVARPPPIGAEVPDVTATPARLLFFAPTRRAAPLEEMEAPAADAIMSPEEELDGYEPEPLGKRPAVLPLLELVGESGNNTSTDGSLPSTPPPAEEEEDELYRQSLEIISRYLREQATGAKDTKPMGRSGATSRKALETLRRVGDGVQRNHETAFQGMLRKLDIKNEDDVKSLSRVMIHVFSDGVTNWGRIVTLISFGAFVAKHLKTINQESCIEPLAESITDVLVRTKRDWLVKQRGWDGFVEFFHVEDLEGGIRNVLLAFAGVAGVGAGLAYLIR
zVAD death inh: blocks zVAD induced death of L929 cells; AID 1377; viability rescue, % at 10 µM; 220,000 compounds, 0.38% hits; L929 zVAD necroptosis rescue, ATP luminescence, 24 h; with zVAD 60 µM;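 active = activation, scaled between plate controls, above about 75%, limit read from the data; inactive = activation under that limit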;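 note: 0% = zVAD with DMSO and 100% = DMSO alone without zVAD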
MCL1-BIM inh: inhibitors of human MCL1 binding to BIM-BH3 peptide | Q07820 | GST-MCL1 / FITC-Bim-BH3 fluorescence polarization | inhibition, % at 10.9 µM | 320,000 compounds, 0.68% hits | AID 2057;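 active = inhibition above the mean inhibition of all tested compounds plus 3 SD, set per campaign, cut at about 40% in these data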;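 note: 0% = DMSO wells and 100% = unlabeled Bim-BH3 peptide control; higher means more loss of mP so more displacement of Bim peptide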
Bim-Mcl-1: inhibitors of Bim-Mcl-1 interaction, human; Q07820; Bead-based flow cytometry, Bim peptide-Mcl-1 binding; inhibition, % at 10 µM; 190,000 compounds, 0.1% hits; AID 1009; in the data active = inhibition above about 40%;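 note: 0% = no compound tracer wells and 100% = peptide blocker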
Mcl1-Noxa inh: disrupts binding of human Mcl-1 to Noxa peptide. inhibition, % at 21.7 µM. Q07820. 220,000 compounds, 1.5% hits. TR-FRET Mcl-1/Noxa peptide binding, 2 h;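 active = compounds that cut the protein-peptide binding signal by more than 50% relative to plate controls in a single-dose test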;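 note: His-tagged Mcl-1 with rhodamine Noxa BH3 peptide and terbium anti-His antibody; 0% = Mcl-1 plus Noxa peptide wells and 100% = peptide-only wells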
TNF necrop inh: TNF-alpha cell death inhibition in Jurkat FADD-/- cells | Jurkat FADD-/- TNF necroptosis rescue, ATP luminescence, 24 h; 0 = TNF only, 100 = no-TNF cells | activation (protection from cell death), % at 10 µM | 220,000 compounds, 0.068% hits;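 active = activation, meaning protection from cell death, of at least 50% relative to plate controls; inactive = activation below 50%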;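 note: necroptosis triggered by 40 ng/mL TNF-alpha added together with compound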
The depositor's hits bear a star.

For O=C(/C=C/c1cccc(OCc2ccccc2)c1)c1cccnc1 the results were Mcl1 Bid PPI 55.4*, zVAD death inh 1.4, MCL1-BIM inh 6.2, Bim-Mcl-1 -4.0, Mcl1-Noxa inh 30.1 and TNF necrop inh 2.9.
For NC(=O)C1CN(C(=O)c2cccc(S(=O)(=O)N3CCc4ccccc43)c2)c2ccccc2O1 (stereo not drawn) the results were MCL1-BIM inh -12.3.
O=C(COC(=O)CNC(=O)c1ccc(Cl)c([N+](=O)[O-])c1)NNC(=O)c1ccccc1F was read as MCL1-BIM inh 1.7.
For CCc1noc(C)c1C(=O)OCC(=O)Nc1nc(-c2ccc(F)c(F)c2)cs1 the results were MCL1-BIM inh -4.8.
Cc1cc2nc(-c3ccc(SCC(=O)Nc4nccs4)nc3)[nH]c2cc1C was read as Mcl1 Bid PPI 24.6, zVAD death inh 4.9, Bim-Mcl-1 -6.0, Mcl1-Noxa inh 73.3* and TNF necrop inh -0.6.
For Cc1cccc(NC(=S)NC2CCN(Cc3ccccc3)CC2)c1C the results were Mcl1 Bid PPI 19.8, zVAD death inh -1.0, MCL1-BIM inh 16.1, Bim-Mcl-1 -9.0, Mcl1-Noxa inh -22.4 and TNF necrop inh -10.2.
Cc1ccc(CNC(=O)C2CCN(c3nc(C)cc(C)n3)CC2)cc1 was read as MCL1-BIM inh 2.4.
`CC(C)CNC(=O)C1Nc2ccc(C(F)(F)F)cc2C2C=CCC12` (stereo not drawn) gave MCL1-BIM inh 3.5.
CC(C)Oc1ccc(CN2CCCC(CO)(Cc3ccc(F)cc3)C2)cc1 (stereo not drawn) was read as MCL1-BIM inh 46.4*.
CCN(CC)c1ccc(NC(=O)c2cc(Cl)ccc2OC)cc1 was read as Mcl1 Bid PPI 8.3, zVAD death inh 8.2, MCL1-BIM inh 8.9, Bim-Mcl-1 1.0, Mcl1-Noxa inh 65.8* and TNF necrop inh 4.4.
Screening Nc1cccnc1Sc1cc(Cl)c(Cl)cc1Cl returned Mcl1 Bid PPI 19.5, zVAD death inh 0.1, MCL1-BIM inh 0.4, Bim-Mcl-1 -3.0, Mcl1-Noxa inh 87.8* and TNF necrop inh -0.3.
O=C(O)c1cc(N=Nc2c(O)[nH]c3ccc([N+](=O)[O-])cc23)ccc1Cl was read as MCL1-BIM inh 9.9.
`COc1ccc(CNC(=O)C/C(C)=N/NC(=O)C(c2ccccc2)c2ccccc2)cc1` gave Mcl1 Bid PPI 3.1, zVAD death inh 90.8*, MCL1-BIM inh -1.3, Bim-Mcl-1 -5.0, Mcl1-Noxa inh 2.7 and TNF necrop inh 25.3.
CCC(=O)N1CCCc2cc(S(=O)(=O)N3CCN(c4ncccn4)CC3)ccc21 was read as Mcl1 Bid PPI 1.7, zVAD death inh 0.6, MCL1-BIM inh -3.6, Bim-Mcl-1 7.0, Mcl1-Noxa inh 9.0 and TNF necrop inh -1.1.
`O=C(NC1CCCCCCC1)c1ccc(Br)cc1` gave MCL1-BIM inh 52.1*.
`COc1ccc(C(=O)Nc2nc3ccc4nc(C)sc4c3s2)cc1` gave Mcl1 Bid PPI 13.3, zVAD death inh 4.7, MCL1-BIM inh -14.6, Bim-Mcl-1 2.0, Mcl1-Noxa inh 52.6* and TNF necrop inh 0.8.
Screening CC(C)c1ccc(Nc2nc(NCc3ccco3)nc(N3CCOCC3)n2)cc1 returned Mcl1 Bid PPI 3.9, zVAD death inh 86.5*, MCL1-BIM inh 4.0, Bim-Mcl-1 -7.0, Mcl1-Noxa inh 34.6 and TNF necrop inh 1.7.
For CCOC(=O)N1CCN(C(=O)c2ccc(N(C)S(=O)(=O)c3ccc(C)cc3)cc2)CC1 the results were MCL1-BIM inh 0.8.
O=C(c1ccccc1CCc1ccccc1)N1CCOCC1 was read as Mcl1 Bid PPI 57.2*, zVAD death inh -0.6, MCL1-BIM inh -3.6, Bim-Mcl-1 -4.0, Mcl1-Noxa inh 2.1 and TNF necrop inh -1.2.
For O=C(NCc1ccccc1)NC(=O)c1ccc(Cl)cc1 the results were MCL1-BIM inh -4.9.
CC(=O)NCCc1nc2ccccc2n1Cc1cccc(C)c1 was read as Mcl1 Bid PPI 2.9, zVAD death inh 0.9, MCL1-BIM inh -1.4, Mcl1-Noxa inh -1.5 and TNF necrop inh 0.1.
Screening COc1ccc(CCNC(=O)CC(C)S(=O)(=O)c2ccc3c(c2)NC(=O)CO3)cc1OC (stereo not drawn) returned MCL1-BIM inh 4.3.
Screening Cc1ccc(/C=C2\Oc3c(ccc(O)c3CN3CCN(CCO)CC3)C2=O)cc1 returned Mcl1 Bid PPI -10.2, zVAD death inh 25.1, MCL1-BIM inh 36.6, Bim-Mcl-1 0.0, Mcl1-Noxa inh 7.0 and TNF necrop inh 1.5.
`NC(=O)[C@@H]1CCCN1Cc1nc(-c2cccs2)no1` gave Mcl1 Bid PPI -45.7, zVAD death inh -0.1, MCL1-BIM inh 4.1, Bim-Mcl-1 -3.0, Mcl1-Noxa inh 54.1* and TNF necrop inh 0.4.
COc1cc2c(cc1OC)CN(CC(=O)Nc1ccc(C)c(C)c1)CC2 was read as MCL1-BIM inh -4.6.
Screening CCCC(=O)Nc1nnc(-c2cccc(OCC)c2)s1 returned Mcl1 Bid PPI 86.0*, zVAD death inh 0.0, MCL1-BIM inh 5.1, Bim-Mcl-1 -2.0, Mcl1-Noxa inh 6.3 and TNF necrop inh -6.5.
Screening Cc1c(NC(=O)Nc2cccc(C#N)c2)c(=O)n(-c2ccccc2)n1C returned MCL1-BIM inh -2.0.
For Cc1nnc(N/N=C/C(C)c2ccccc2)[nH]c1=O (stereo not drawn) the results were Mcl1 Bid PPI -44.1, zVAD death inh 0.6, MCL1-BIM inh -0.1, Mcl1-Noxa inh 3.6 and TNF necrop inh 1.2.
For COc1ccc(NC(=O)c2cc(-c3ccc(C)o3)nc3ccccc23)cc1OC the results were Mcl1 Bid PPI 25.8, zVAD death inh 0.8, MCL1-BIM inh 22.1, Bim-Mcl-1 4.0, Mcl1-Noxa inh 64.2* and TNF necrop inh -11.8.
`COc1ccccc1N1C(=O)Cc2ccccc2C1=O` gave MCL1-BIM inh -9.0.
